# STK33 inh: inhibitors of human STK33 kinase | Q9BYT3 | ADP-Glo luminescence, MBP substrate | inhibition, % at 12.5 µM | 27,000 tested, 0.44% active; in the data active = inhibition above about 20%
# Target sequence (Q9BYT3 whole entry, looked up): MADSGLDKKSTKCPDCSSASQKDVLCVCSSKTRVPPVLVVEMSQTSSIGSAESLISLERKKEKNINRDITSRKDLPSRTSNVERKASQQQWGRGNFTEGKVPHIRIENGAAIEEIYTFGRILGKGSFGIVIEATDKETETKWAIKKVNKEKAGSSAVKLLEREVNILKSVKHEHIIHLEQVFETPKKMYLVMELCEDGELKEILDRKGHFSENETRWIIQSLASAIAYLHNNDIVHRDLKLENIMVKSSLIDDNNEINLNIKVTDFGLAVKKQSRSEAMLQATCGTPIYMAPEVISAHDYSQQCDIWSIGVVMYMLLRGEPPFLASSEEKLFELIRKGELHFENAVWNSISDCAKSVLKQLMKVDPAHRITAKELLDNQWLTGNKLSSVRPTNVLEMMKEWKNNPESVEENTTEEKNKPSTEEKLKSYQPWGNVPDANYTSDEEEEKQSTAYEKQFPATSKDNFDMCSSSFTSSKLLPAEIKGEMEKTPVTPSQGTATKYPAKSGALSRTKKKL
# NOMO-1 viab: STK33 inhibitor candidate reducing NOMO-1 cell viability. NOMO-1 AML viability, CellTiter-Glo luminescence, 72 h. inhibition, % (no concentration beside the values). 37,000 tested, 7.5% active. AID 2330; in the data active = inhibition above about 80%
# PD-1 reversal: activators reversing PD-1 mediated T-cell inhibition | activation, % (no concentration beside the values) | 29,000 tested, under 10 active | primary human CD4 T cells, PD-L1 beads, CellTiter-Glo 96 h; call rule not given here;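 also: 0% = median vehicle wells and 100% = positive control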
# * hit, by the source's call; x = not tested or not shown; ! = a repeat was not active. This excerpt belongs to a sample that is enriched for hits.
SMILES,STK33 inh,NOMO-1 viab,PD-1 reversal
O=C(NC1CC1)[C@@H]1c2ccccc2C(=O)N(CC23CC4CC(CC(C4)C2)C3)[C@H]1c1ccc(CO)cc1,-3,x,x
Cc1coc(C)c1C(=O)CC1(O)C(=O)N(CCc2ccccc2)c2ccc(Cl)cc21 (stereo unspecified),-3,88*,x
S=C(NCCc1ccccc1)N1CCc2ccccc21,0,33,-1
Cc1cc(NC(=O)CSc2nc3ccccc3[nH]2)ccc1Cl,0,45,x
C[C@H](CO)N1C[C@H](C)[C@H](CN(C)Cc2ccncc2)Oc2ccc(NC(=O)Cc3ccccc3)cc2C1=O,x,98*,x
COc1ccc([N+](=O)[O-])cc1NC(=O)CN(c1ccccc1Br)S(C)(=O)=O,1,-25,1
Cc1ccc(S(=O)(=O)Nc2cccc3c2O[C@H](CN(C)Cc2ccc(-c4ccccc4)cc2)[C@@H](C)CN([C@H](C)CO)C3=O)cc1,x,41,0
CN(C)C(=O)C(CCN1CCC(O)(c2ccc(Cl)cc2)CC1)(c1ccccc1)c1ccccc1,0,138*!,1
C[C@@H]1CN([C@@H](C)CO)C(=O)c2cccc(NS(=O)(=O)c3ccc(Cl)cc3)c2O[C@@H]1CN(C)C(=O)Nc1ccc(C(F)(F)F)cc1,x,121*,-3
Clc1ccccc1OCCSc1nnc(-c2cccnc2)n1-c1ccccc1,-3,35,-5
C=C1CC[C@H]2[C@@](C)(CCC(O)[C@@]2(C)CO)[C@@H]1CCC1=CCOC1=O (stereo partly specified),-1,5,1
Cc1ccc([N+](=O)[O-])cc1NC(=O)CN(C)S(=O)(=O)c1ccc(Br)cc1,1,-17,1
O=S(=O)(c1ccccc1)c1nc(-c2cccs2)oc1NCC1CCCO1 (stereo unspecified),0,38,0
CCN(CC)CCC(=O)N1N=C(c2ccc(C)cc2)CC1c1ccc(OC)cc1 (stereo unspecified),x,27,1
Cc1ccc(S(=O)(=O)Nc2cccc3c2O[C@H](CN(C)Cc2ccc(Oc4ccccc4)cc2)[C@@H](C)CN([C@H](C)CO)C3=O)cc1,x,99*,-1
C[C@@H]1CN([C@H](C)CO)C(=O)Cc2cc(NC(=O)Nc3ccc4c(c3)OCO4)ccc2O[C@H]1CN(C)S(=O)(=O)c1cccs1,3,11,x
O=C(CSC1CC(=O)N(c2ccc(OC(F)(F)F)cc2)C1=O)Nc1ccc(Cl)cc1 (stereo unspecified),-3,31,-2
O=c1c(Cl)c(NCCc2ccccc2)cnn1-c1ccccc1,0,-6,-2
C[C@@H]1CCCCO[C@@H](CN(C)Cc2ccc(C(=O)Nc3ccccc3N)cc2)[C@@H](C)CN([C@H](C)CO)C(=O)c2cc(NS(=O)(=O)c3ccc(F)cc3)ccc2O1,x,141*,-1
O=C(c1ccccc1)c1cc[n+](Cc2ccccn2)cc1,x,63,0
CCOc1cc(C2N=C(Nc3nc4ccccc4o3)NC3=C2C(=O)CC(C)(C)C3)ccc1O (stereo unspecified),2,36,x
CC1(C)CC[C@]2(C(=O)O[C@@H]3O[C@H](CO)[C@@H](O)[C@H](O)[C@H]3O)CC[C@]3(C)C(=CCC4[C@@]5(C)CC[C@H](O[C@@H]6O[C@H](C(=O)O)[C@@H](O[C@@H]7O[C@H](CO)[C@@H](O)[C@H](O)[C@H]7O)[C@H](O)[C@H]6O)C(C)(C)C5CC[C@]43C)C2C1 (stereo partly specified),-4,-4,0
CC1(C)N=C(NS(=O)(=O)c2cc(C(F)(F)F)cc(C(F)(F)F)c2)N(c2ccccc2)O1,x,14,-1
O=C1c2ccccc2C(=O)N1CC12CC3CC(CC(C3)C1)C2,x,98*,-4
Nc1cc(-c2ccccc2)ccc1O,x,63,-1
SMILES,STK33 inh,NOMO-1 viab,PD-1 reversal
COC(=O)c1cc(OC)c(OC)cc1NC(=O)COc1ccc(OC)cc1,-1,2,-2
COC(=O)C1=C(C)NC(=S)NC1c1cccc(OC)c1OCc1ccccc1 (stereo unspecified),3,9,-3
C[C@@H]1CCCCO[C@@H](CN(C)Cc2ccccc2)[C@@H](C)CN([C@H](C)CO)C(=O)c2cc(NS(=O)(=O)c3ccc(Cl)cc3)ccc2O1,1,40,-2
C[C@H](CO)N1C[C@H](C)[C@@H](CN(C)Cc2ccccc2)Oc2ccc(NC(=O)Nc3ccc(C(F)(F)F)cc3)cc2C1=O,x,122*,-4
Cc1cc2c(C(C)C)c(O)c(O)c(C=O)c2c(O)c1-c1c(C)cc2c(C(C)C)c(O)c(O)c(C=O)c2c1O,-4,111*,x
C[C@@H]1CN([C@H](C)CO)C(=O)c2cccc(NC(=O)CCCCCC(=O)Nc3ccccc3N)c2O[C@H]1CN(C)Cc1ccc(-c2ccccc2)cc1,x,126*,0
CCOC(=O)c1c(NC(=O)c2ccc(C)c(S(=O)(=O)N3CCCCCC3)c2)sc(C)c1C,-2,-8,-3
COc1cc(Cl)c(C)cc1NC(=O)C1CCC(=O)N1S(=O)(=O)c1ccc(C)cc1 (stereo unspecified),-3,-3,3

# Compound activity from PubChem BioAssay.
